Most compounds without a hit are left out; they make up all but 2.7% or so of the library.
PGC1a acetyl inh = lowers PGC1a acetylation signal in U2OS cells; AlphaScreen anti-acetyl-lysine; with virally co-expressed GCN5 acetyltransferase; AID 651687; inhibition, % at 15.6 µM; 350,000 tested, 0.17% active;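 active = every replicate shows inhibition of at least 40%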
HIV Env fusion = inhibitors of HIV Env-mediated cell fusion | HeLa-JRFL Env/CEM21 cell fusion, luciferase | inhibition, % at 12.3 µM | 360,000 tested, 1.1% active;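 active = mean replicate inhibition score of at least 50 and every replicate individually at or above 50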
INS-1E GSIS act = GLuc luminescence reporter in INS-1E cells, primary screen for activators of glucose-dependent secretion of insulin; INS-1E GLuc reporter insulin secretion, 2-3 h; activation, % at 16.6 µM; 370,000 tested, 0.61% active;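 active = lowest replicate activation of at least 40%, so every replicate reaches that level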
EWS-Fli inh = inhibitors of EWS/Fli oncoprotein transcriptional activity | A673 NR0B1-luciferase reporter, viability-normalised | inhibition, % at 12.6 µM | 350,000 tested, 0.67% active;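 active = mean inhibition of at least 50% after viability correction, with every replicate also passing that limit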;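 note: firefly luciferase signal divided by Alamar Blue viability fluorescence both relative to DMSO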
PAX8 inh HTS = inhibitors of PAX8 transcriptional activity in RMG-I cells. RMG-I TPO-luciferase reporter, SteadyGlo, 24 h. inhibition, % at 12.6 µM. 360,000 tested, 1.2% active. AID 652154;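 active = mean replicate inhibition at least 60% with every replicate also reaching 60%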;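 note: luciferase light reporting Pax8 driven TPO promoter activity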
CFTR F508del cor = CFTR F508del correction in bronchial cells. activity (quench increase), % at 7.58 µM. CFBE cells, YFP halide quenching; stimulated with forskolin plus potentiator P3; % fluorescence drop versus neutral controls. 350,000 tested, 0.36% active;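 active = mean added fluorescence quench of at least 8% versus neutral control, with both replicates also reaching 8%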;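 note: cells transiently co-express mutant CFTR-F508del with the halide-sensitive YFP; corrector assay measuring rescue of mutant channel to the surface after 24 h compound exposure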
A number is an active result; - = inactive; ? = inconclusive; . = no result shown; ! = repeats disagree; [ ] = another dose, or the depositor's remark.

SMILES	PGC1a acetyl inh	HIV Env fusion	INS-1E GSIS act	EWS-Fli inh	PAX8 inh HTS	CFTR F508del cor
C[C@@H]1CN([C@@H](C)CO)S(=O)(=O)c2ccc(C#Cc3ccccc3F)cc2O[C@H]1CN(C)C(=O)Cc1ccccc1	-	-	-	-	91.5	-
COc1cc(C(=O)Nc2ccc3c(c2)ncn3C)cc(OC)c1OC	-	-	-	-	-	12
O=C(Nc1ccc(Oc2ccccc2)cc1)C1CCN(c2c3c(nc4ncnn24)CCC3)CC1	-	103	.	.	.	.
COc1ccc(Cn2c(C3CC3)nc3ccc(NC(C)=O)cc3c2=O)cc1	-	.	.	.	.	.
CN(C)CCNC(=O)c1cccc2nc3cccc(F)c3nc12	.	-	-	56	-	9.2
COc1cccc(NC(=O)N(C)C[C@H]2Oc3cc(/C=C/c4ccccc4)ccc3S(=O)(=O)N([C@@H](C)CO)C[C@H]2C)c1	-	-	-	-	.	-
COc1ccccc1S(=O)(=O)N[C@H]1CC[C@H](CCNC(=O)C2CC2)O[C@@H]1CO	-	-	-	-	-	-
O=[N+]([O-])c1ccc(/C=N/n2c(CO)nc3ccccc32)s1	-	-	-	.	-	.
O=C(Nc1cc(F)ccc1F)N[C@@H]1CC[C@H](CCn2cc(C3CCCC3)nn2)O[C@H]1CO	-	.	-	.	-	-
CCn1c(N)nc2c1c(=O)n(C)c(=O)n2C	-	-	-	-	-	-
OCCCNc1cc(-c2ccnc(Nc3cccc(Cl)c3)n2)ccn1	.	-	-	-	98.4	-
C[C@@H]1CN([C@H](C)CO)C(=O)c2cc(NC(=O)Nc3ccc(C(F)(F)F)cc3)ccc2O[C@@H](C)CCCCO[C@@H]1CN(C)S(=O)(=O)c1ccccc1	-	-	-	-	-	-
Cc1ccccc1-c1ccc(C2[C@@H]3CN(C(=O)NC4CCCCC4)C[C@H]2N3)cc1 (stereo not given in full)	-	.	-	-	-	-
CN(C)c1ccc(/C=C2\CCC/C(=C\c3ccccc3)C2=O)cc1	.	-	.	-	-	.
O=C(Nc1ccc(F)cc1)C1COc2ccccc2O1 (stereo not given)	-	-	184	-	-	-
O=C(c1ccc(Cl)c(Cl)c1)N1CCC(=O)N([C@H](COCc2ccccc2)Cc2ccccc2)CC1	.	64	-	-	-	-
C[C@@H]1CCCCO[C@@H](CN(C)Cc2ccc(Cl)c(Cl)c2)[C@@H](C)CN([C@@H](C)CO)C(=O)c2cc(NS(=O)(=O)c3ccccc3)ccc2O1	-	-	-	-	68	-
Cc1ccc(/C=N/NC(=O)C2COc3ccccc3O2)s1 (stereo not given)	-	-	-	-	-	11
COCCCN(C(=S)NC(=O)C12CC3CC(CC(C3)C1)C2)c1c(N)n(Cc2ccccc2)c(=O)[nH]c1=O	-	84.4	-	-	-	-
CO[C@H](CN(C)S(=O)(=O)c1ccc(C)cc1)[C@@H](C)CN(Cc1ccccc1Cl)[C@H](C)CO	-	.	-	-	.	-
COc1ccc2c3c([nH]c2c1)[C@H](CO)N(C(=O)Nc1ccc(F)cc1)CC31CCN(S(=O)(=O)c2ccccc2)CC1	-	.	-	-	.	8.8
N#Cc1ccc(CSc2nnc(COc3ccccc3)n2-c2ccccc2)cc1	-	75.4	-	.	.	.
C[C@@H]1CCCCO[C@@H](CN(C)Cc2ccc(C(F)(F)F)cc2)[C@@H](C)CN([C@H](C)CO)C(=O)c2cc(NS(=O)(=O)c3ccc(F)cc3)ccc2O1	-	-	-	-	-	-
O=C(Nc1cccc(Cl)c1)Nc1csc([N+](=O)[O-])c1	-	?	.	-	99	-
CCNC(=O)c1cc2c(c(-c3cccc(-c4cccnc4)c3)n1)[C@H](CCO)N(S(C)(=O)=O)C2	-	-	-	55	-	-
SMILES	PGC1a acetyl inh	HIV Env fusion	INS-1E GSIS act	EWS-Fli inh	PAX8 inh HTS	CFTR F508del cor
C[C@H]1CCCCO[C@@H](CN(C)C(=O)Nc2ccc(C(F)(F)F)cc2)[C@@H](C)CN([C@@H](C)CO)C(=O)c2cc(NS(=O)(=O)c3ccc(Cl)cc3)ccc2O1	-	-	-	-	-	-
Cc1ccc(S(=O)(=O)N2C[C@@H]3CCCC[C@@H]3[C@@H](C)[C@H]2c2cn(Cc3ccccc3)c3ccccc23)cc1	.	63	.	-	-	-
CC[n+]1c(/C=C/c2ccc(N(C)C)cc2)ccc2ccccc21	.	-	-	-	90	.
CC(C)CC#Cc1ccc2c(c1)O[C@@H](CN(C)Cc1ccccc1)[C@H](C)CN([C@H](C)CO)S2(=O)=O	-	-	345.6	-	.	-
COc1ccc(S(=O)(=O)N(C)C[C@@H]2OCCCC[C@H](C)Oc3ccc(NS(=O)(=O)c4cn(C)cn4)cc3C(=O)N([C@@H](C)CO)C[C@H]2C)cc1	-	-	-	.	-	-
COc1ccccc1NC(=O)N1C[C@@H]2N[C@H](C1)C2c1ccc(-c2ccccc2)cc1 (stereo not given in full)	-	.	-	-	-	-
CNC(=S)N/N=C/c1ccc(-c2ccc(Cl)c([N+](=O)[O-])c2)o1	-	-	46	-	-	-
CC(C)C[C@H]1CN([C@@H](CC(C)C)CN2CCCC2CN2C(=S)NC[C@@H]2Cc2ccc(O)cc2)C(=S)N1CCc1ccccc1 (stereo not given in full)	-	-	-	-	-	-
Clc1ccc(C(c2nnnn2CCc2ccccc2)N2CCSCC2)cc1 (stereo not given)	-	100	.	.	-	.
COc1ccc(C(=O)CCN2CCN(c3ccccc3F)CC2)cc1	-	-	-	-	77.7	-
O=C(C[C@@H]1CC[C@H]2[C@@H](COC[C@H](O)CN2Cc2cccc(C(F)(F)F)c2)O1)NCc1ccc(Cl)cc1	-	68[16.7 µM]	-	-	-	-
CC=Cc1ccc2n(c1=O)C[C@@H]1[C@@H](CO)[C@H](C(=O)NCCC)N(C(=O)CC)[C@H]21 (mixture of isomers)	-	.	-	-	-	-
C[C@@H]1CN([C@@H](C)CO)C(=O)Cc2cc(NC(=O)Cc3cn(C)c4ccccc34)ccc2O[C@H]1CN(C)Cc1ccc(-c2ccccc2)cc1	-	-	-	-	.	-
CC(C)[C@H]1C(=O)N[C@H](c2cccc(Cl)c2)CC=CC[C@H](C)Oc2ccccc2C(=O)N1C (mixture of isomers)	.	.	-	.	.	.
C[C@@H]1CN([C@H](C)CO)C(=O)c2cc(-c3ccccc3)cnc2O[C@@H]1CN(C)C(=O)Cc1cccnc1	-	-	-	-	.	-
Cc1ccc(S(=O)(=O)N(C)C[C@H]2Oc3ncc(Br)cc3C(=O)N([C@@H](C)CO)C[C@@H]2C)cc1	-	77.4[16.7 µM]	-	-	-	-
CC(C)C[C@H]1CN([C@@H](CC(C)C)CN2CCC[C@@H]2CN2C(=S)NC[C@@H]2Cc2ccc(O)cc2)C(=S)N1CCc1ccccc1	-	?	-	-	-	8.8
CCC/C=C/c1ccc(CN2C(C)C(=O)N(Cc3cn(CCC4OCCCO4)nn3)CCS2(=O)=O)cc1 (stereo not given)	.	-	-	-	81	-
O=C1CS(=O)(=O)C(c2ccccc2)N1c1cccc(Cl)c1 (stereo not given)	-	-	.	-	-	-
CNC(=S)Nc1cccc2[nH]ncc12	-	-	.	.	.	.
CC(C)(C)C1COc2ccccc2N1C(=O)c1cccc(Cl)c1 (stereo not given)	-	-	-	-	-	9.5
CNC(=O)C[C@H]1CC[C@H]2[C@@H](COc3ccc(NC(=O)NC4CCCC4)cc3C(=O)N2C)O1	-	-	-	-	-	-
C/C(=N\NC(=O)CC1N=C(Cc2ccccc2)NNC1=O)c1ccc(Cl)cc1Cl (stereo not given)	.	.	142	.	.	.
C[C@H]1CN([C@@H](C)CO)C(=O)c2c(c3ccccc3n2C)-c2ccccc2CO[C@@H]1CN(C)S(=O)(=O)c1ccc(F)cc1	-	.	-	-	.	-
CCC(=O)N1CC2(CN(Cc3cccnc3)C2)c2c(n(C)c3cc(OC)ccc23)[C@H]1CO	-	.	-	-	.	-
c1ccc(-c2nnc3n2-c2ccccc2SC3)cc1	.	-	58	-	-	-
CCNC(=O)c1cc2c(c(-c3cccc(-c4cccnc4)c3)n1)[C@@H](CCO)N(S(C)(=O)=O)C2	-	.	-	-	-	-

Bioassay records (PubChem)
